Sampled rows, rich in hits. Any-hit rate of the full collection: about 19%.
uPA surface inh: inhibitors of cell surface uPA generation | AID 540303 | cell surface uPA generation assay, qHTS | 330,000 compounds, 0.31% hits | Potency, µM (highest dose often 38.3 µM), without a hit: at the highest dose activity change, negative = inhibition, most hits filed as inhibitors; active means well fitted inhibition curve with a large enough effect; inconclusive means small, poorly fitted or top-dose-only effect; inactive means no such curve, though single readings can be large or run the other way; tested in mouse RAW 264.7 cells; further: potency means the concentration at half of the fitted maximal effect; nearly all actives have a fitted effect of over 55% in size
IL-1B inflam inh: inhibitors of inflammasome signaling (IL-1 beta secretion) | 360,000 compounds, 4.7% hits | THP-1 LPS/ATP IL-1B secretion, AlphaLISA, 16 h; active compounds read low | AID 743279 | activity change, % at 57.5 µM; in the data active means activity change below about -50%; inconclusive means mostly about -30% to -49%
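Secreted IL-1B measured by AlphaLISA bead assay after 16 h compound exposure of THP-1 cells; compounds (final up to 57.5 uM) added 1 h before LPS (250 ng/mL) and ATP (1.25 mM) stimulation; lower signal means less secretion.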
HT1080 IDH1KD tx: kills HT-1080 cells with IDH1 knockdown; Potency, µM (series often up to 46.1 µM), inactives show at the highest dose activity, negative = toxicity, most hits filed as cytotoxic; 360,000 compounds, 2% hits; HT-1080 IDH1 knockdown viability, ATP luminescence, 48 h;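 further: potency means the concentration at half of the fitted maximal effect; 0% = DMSO wells and -100% = cell-free medium wells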
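Knockdown cells (IDH1KD HT-1080) received compounds 2 h after plating at 750 cells/well and were kept 48 h at 37 °C in 5% FBS RPMI. A CellTiter-Glo luminescence read gave % activity for curve fitting.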
TDP1 cell noCPT: qHTS for Inhibitors of human tyrosyl-DNA phosphodiesterase 1 (TDP1): qHTS in cells in absence of CPT | DT40 Tdp1-/- hTDP1 cells, no CPT, ATP luminescence, 48 h | Potency, µM (titrated, usually from 46.2 µM), inactives show at the top dose activity change, negative = growth inhibition, most hits filed as inhibitors | 420,000 compounds, 15% hits | AID 686978, 2013; further: potency means the concentration at half of the fitted maximal effect; nearly all actives have a fitted effect of over 55% in size
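Readout: luminescence from CellTiter-Glo after 30 min in the dark at RT. Cells: DT40 Tdp1-/- with stable hTDP1, 400/well. Exposure: compounds alone, ≥48 hr, 37 °C.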
DT40 TDP1 CPT: DT40-hTDP1 cell growth loss with CPT; AID 686979; chicken DT40 Tdp1-/-;hTDP1 cells + 20 nM CPT, ATP luminescence, 48 h; Potency, µM (top dose mostly 46.2 µM), without a hit: at the top dose activity change, negative = growth inhibition, actives largely listed as inhibitors; 420,000 compounds, 12% hits; further: potency means the concentration at half of the fitted maximal effect; nearly all actives have a fitted effect of over 55% in size
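Chicken DT40 Tdp1-/- cells stably complemented with human TDP1 were seeded at 400 cells/well in medium containing 20 nM camptothecin, exposed to pin-transferred compounds, and grown at 37 °C for at least 48 hr. Viability was read as ATP luminescence.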
HT1080NT lethal: kills 2HG-producing HT-1080-NT fibrosarcoma cells | Potency, µM (titrated, usually from 46.1 µM), without a hit: at the highest dose activity, negative = less viability, hits mostly cytotoxic | AID 686970 | 360,000 compounds, 1.6% hits | HT-1080-NT fibrosarcoma viability, CellTiter-Glo ATP luminescence, 48 h;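 further: NT is the 2HG producing partner of a matched IDH1 knockdown line; potency means the concentration at half of the fitted maximal effect; 0% = DMSO-treated cells and -100% = media-only wells without cells; nearly all actives have a fitted effect of over 55% in size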
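Viability of the 2HG-overproducing fibrosarcoma line after 48 hours of compound exposure at 37 degrees C was determined by luminescence with CellTiter-Glo, and concentration-effect curves were then fitted and categorized.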
Starred values were filed as active, the others as inactive; ? = inconclusive; / = not tested or not shown; ! = a repeat was not active; [ ] = remark or other dose. Unless noted, the call rests on the fitted dose curve; in most records, active means well fitted curve in the direction sought with a large enough effect; inconclusive means small, poorly fitted or top-dose-only effect, or another doubt; inactive means no such curve, though single readings can be large; an effect the other way counts as inactive or inconclusive. Unless noted, on the % scale 0 is the no-effect control and ±100 the full control effect.

SMILES | uPA surface inh | IL-1B inflam inh | HT1080 IDH1KD tx | TDP1 cell noCPT | DT40 TDP1 CPT | HT1080NT lethal
CN(C(=O)OC(C)(C)C)c1ccc(-c2nc3ccccc3s2)cc1 | 2µM* | / | / | / | / | /
COC(=O)c1ccc(/C=C2\SC(=S)N(CCCC(=O)N3CCOCC3)C2=O)cc1 | 14.0% | -8.0 | -5.4% | 6.8% | -2.5% | 0.0%
Cc1ccc2c(c1)N(C(=O)c1ccco1)C(C)(C)c1ssc(=S)c1-2 | / | -25.0 | -20.7% | ? | -27.9% | 0.7%
COc1cccc(-c2ccc3ncnc(NCc4cccnc4)c3c2)c1 | 4.4% | / | / | ? | 11.6µM* | /
CCOc1ccc(N(C(=O)c2snc(C(N)=O)c2N)C(C(=O)NCC2CCCO2)c2ccc(C)o2)cc1 (stereo not drawn) | -4.7% | -27.3 | -13.2% | ? | 18.4µM* | 6.4%
CCC(C)NC(=O)CSc1nc2cc3c(cc2c(=O)n1CCCC(=O)NCc1ccc2c(c1)OCO2)OCO3 (stereo not drawn) | / | / | / | 2.4% | -10.9% | /
Cc1cnc(C(=O)NNC(=O)c2ccc(Br)cc2)cn1 | -6.9% | 77.0 | 20.6µM* | 5.8µM* | 3.66µM* | ?
Cc1ccc(NC(=S)NNC(=S)Nc2cccc(C(F)(F)F)c2)cc1 | -1.9% | -5.8 | ? | 29.1µM* | ? | -13.8%
O=C(c1ccc(F)c(F)c1)N1CCOc2ccc(CN3CCN(Cc4ccccn4)CC3)cc2C1 | / | / | / | -14.3% | 24.6%[9.04 µM] | /
Cc1ccc(-n2c(CCc3ccccc3)nnc2SCC(=O)NCc2ccccc2)cc1C | -2.0% | -57.1* | -2.2% | 23.1µM* | ? | -2.8%
COc1cc(O)c(C(CC(=O)N2CCCCC2)c2ccc3c(c2)OCO3)c(OC)c1 (stereo not drawn) | 13.4% | -11.0 | 2.1% | ? | -29.2% | 7.0%
CCc1cc(=O)n2c([nH]c3ccccc32)c1C#N | 0.8% | 17.9 | -2.1% | ? | ? | -12.2%
O=C(NC(=S)Nc1cccc(NC(=S)NC(=O)c2ccco2)n1)c1ccco1 | -0.7% | 44.8 | ? | 5.17µM* | -18.3% | ?
COc1ccc(-c2nnc(SCC(=O)Nc3ncc(C)s3)n2-c2ccccc2)cc1OC | -12.3% | 8.5 | ? | 23.1µM* | 20.6µM* | ?
COc1ccc2cc(C3CC(c4cccs4)=NN3C(C)=O)c(Cl)nc2c1 (stereo not drawn) | 5.0% | 10.4 | 12.9% | -7.6% | 0.0% | 8.6%
COCOCCn1cc(CN2CCS(=O)(=O)N(Cc3ccc(-c4ccncc4)cc3)C(CC(C)C)C2=O)nn1 (stereo not drawn) | / | -29.8 | 0.3% | ? | 23.1µM* | 0.9%
Cc1ccc2cc(CN(Cc3nnnn3Cc3ccco3)CC3CCCO3)c(=O)[nH]c2c1C (stereo not drawn) | -4.2% | 0.0 | 5.1% | ? | ? | -0.7%
Cc1ccc[n+](CC(=O)c2ccc(-c3ccccc3)cc2)c1 | 8.0% | 16.3 | 0.2% | 1.7% | -0.7% | 3.0%
COc1ccc(C(=O)C[n+]2ccc3c(c2)nnn3-c2ccccc2)cc1 | -2.3% | -7.1 | -13.9% | ? | -24.4% | -13.2%
O=C(CSc1nnc(-c2ccc(Cl)cc2)n1Cc1ccco1)c1cccs1 | -15.2% | -6.2 | -9.0%[9.24 µM] | 20.6µM* | ? | ?
CCc1nc2ccc(C(=O)NC3CCN(Cc4ccccc4)CC3)cn2c1N(C)Cc1cccs1 | / | -52.2* | ? | 16.4µM* | ? | ?
COc1cc2c(cc1OC)CN(C(=O)c1cccc([N+](=O)[O-])c1)CC2 | -0.6% | -8.5 | 6.9% | ? | 25.9µM* | 6.5%
CN(CCO)CCC(=O)NC1(C)CS(=O)(=O)CC1S(=O)(=O)O (stereo not drawn) | -6.2% | -6.5 | 5.2% | 6.1% | 2.1% | 0.3%
COCOCCn1cc(CN2CCS(=O)(=O)N(Cc3ccc(-c4ccc(OC)cc4)cc3)C(C(C)C)C2=O)nn1 (stereo not drawn) | / | 21.5 | -6.1% | 16.4µM* | 14.6µM* | -4.9%
N#C/C(=C\c1cc(Cl)ccc1O)C(=O)NC1CCCCC1 | / | -16.9 | -13.2% | ? | ? | 5.0%
SMILES | uPA surface inh | IL-1B inflam inh | HT1080 IDH1KD tx | TDP1 cell noCPT | DT40 TDP1 CPT | HT1080NT lethal
C[C@H](O)[C@@H]1C(=O)N2CCc3ccc(-c4cccc(F)c4)cc3[C@@H]2C[C@@H]1N(C)C(=O)C(C)(C)C | -5.9% | -25.8 | -10.3% | ? | ? | -13.7%
O=C(C[C@H]1C/C=C\C[C@@H](Cc2ccc(F)cc2)C(=O)O[C@H](c2ccccc2)CNC1=O)N[C@@H](CO)Cc1ccccc1 | 6.4% | 21.0 | 10.3% | ? | -21.6% | -9.5%
CCCCCCNC(=O)CCCCCNS(=O)(=O)c1ccc(Br)cc1 | 12.2% | 18.6 | -15.0% | ? | -22.7% | -23.4%
O=C(CCC(=O)c1ccc(F)cc1)Nc1cccc(Br)c1 | -26.9% | 1.3 | -6.2% | 8.2% | 6.2% | -1.7%
Nc1ncnc2c1ncn2[C@@H]1O[C@H](CNCc2ccccc2OCC(=O)N2CCCCC2)[C@@H](O)[C@H]1O | 8.6% | 2.0 | 5.5% | -10.1% | -21.0% | 17.7%
COc1ccc(-c2cn3nc(N4CCCC(C(=O)Nc5ccccc5OC)C4)sc3n2)cc1 (stereo not drawn) | / | / | / | 16.4µM* | 14.6µM* | /
CCc1ccc(OCC(=O)NNC(=O)c2ccc(NC(=O)C3CC3)cc2)cc1 | 7.2% | 0.0 | -2.4% | -0.6% | -14.0% | 1.4%
Cc1ccc(CN2CCCn3nc(C(=O)NCc4ccc(OC(C)C)cc4)cc3C2=O)cc1 | / | / | / | 16.4µM* | 18.4µM* | /
CCOc1ccccc1CNCCNC(=O)c1nonc1N | -1.8% | -1.6 | 17.2% | 25.9µM*! | ? | 4.4%
COc1ccccc1C(=O)O/N=C1/CCCc2c1ccc(OC)c2[N+](=O)[O-] | -6.7% | -21.3 | -6.5% | ? | -24.7% | -4.3%
COc1ccc(-c2cc(C(F)(F)F)nc(SCC(=O)Nc3ccc4c(c3)OCO4)n2)cc1 | 4.9% | 0.0 | -0.2% | -5.4% | -1.8% | -3.0%
O=C(Nc1ncc([N+](=O)[O-])s1)c1ccc2c(c1)OCO2 | -16.6% | -12.5 | 16.4µM* | 18.4µM* | ? | 14.6µM*
CC(NCCOCCOc1ccccc1)c1ccccc1 (stereo not drawn) | 6.3% | -7.8 | -1.0% | ? | -19.0% | 0.9%
c1cc2c3c(c1)c1c(n3CCNC2)CCCC1 | / | / | / | 23.7µM* | ? | /
O=C(/C=C\N1CCOCC1)c1ccc(Br)cc1 | -1.0% | -8.3 | -3.3% | 4.4% | 8.4% | -2.5%
O=C(Nc1ccc(S(=O)(=O)N2CCCCC2c2cccnc2)cc1)c1ccc(F)cc1 (stereo not drawn) | / | / | / | 18.4µM* | 23.1µM* | /
O=C(/C=C/c1ccc([N+](=O)[O-])s1)N1CCN(c2ccccc2)CC1 | ? | -12.4 | 0.0% | 16.4µM* | ? | -0.7%
Cc1cc(N(CCO)CCO)ccc1C(c1ccc(N(CCO)CCO)cc1C)c1ccccc1Cl | -8.8% | -68.5* | -6.4% | -6.9% | -28.9% | -14.1%

Assay outcomes from PubChem BioAssay.
